Experimental findings from PubChem BioAssay (NCI) are described below.

About 83,000 compounds went through this panel and 20% of them were active in at least one assay; those are over-represented in the sample as a whole.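 In brief: 96-well plates, 48 h treatment, single concentration, percent growth endpoint.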 A number with no mark means an inactive call. Active and inactive are the calls of the source. How the source made its calls: active means growth percent below 10; inactive means the rest.

Among the test systems are SK-MEL-2 melanoma; EKVX NSCLC; SN12C renal; UO-31 renal; TK-10 renal; ACHN renal; CAKI-1 renal; A498 renal; CCRF-CEM leukemia; MOLT-4 leukemia; SR leukemia; RPMI-8226 leukemia; OVCAR-8 ovarian; OVCAR-5 ovarian; SK-OV-3 ovarian; IGROV1 ovarian; OVCAR-3 ovarian; HS 578T breast; NCI/ADR-RES ovarian; OVCAR-4 ovarian.
Holding throughout (experiment): NCI-60 one-dose screen, 48 h (100 = growth as untreated, 0 = no growth, -100 = all killed)
What all share (settings): 10 µM unless noted

In the case of `Cc1cccc2c1C[C@@]1(C2=O)C(c2ccc(C(C)(C)C)cc2)=NOS1=O` (stereo partly drawn), the growth in the experiment with SK-MEL-2 melanoma is 93.1%; in the experiment with EKVX NSCLC it was 79.2%; in the experiment with SN12C renal, 92.3%; with UO-31 renal it was 77.1%; with TK-10 renal it was 158%; in the experiment with ACHN renal it was 108%. Moreover, the growth was 94.2% in the experiment with CAKI-1 renal; 77.1% in the experiment with A498 renal; 83.6% in the experiment on CCRF-CEM leukemia; 80.1% in the experiment with MOLT-4 leukemia; 71% with SR leukemia; 69.4% in the experiment with RPMI-8226 leukemia. Moreover, the growth with OVCAR-8 ovarian was 89.2%; in the experiment with OVCAR-5 ovarian it was 112%; in the experiment on SK-OV-3 ovarian, 98.4%; in the experiment with IGROV1 ovarian, 64.5%; in the experiment with OVCAR-3 ovarian, 92.1%; in the experiment on HS 578T breast, 87.2%. Moreover, the growth with NCI/ADR-RES ovarian was 86%.

`CCN(CC)CCN1C(=O)c2cccc3c(/C=C/CN4C(=O)c5cccc6cccc(c56)C4=O)ccc(c23)C1=O`: the growth was 108% in the experiment on SK-MEL-2 melanoma; 106% in the experiment on EKVX NSCLC; 96.1% in the experiment on SN12C renal; 82% in the experiment on UO-31 renal; 129% with TK-10 renal; 96.8% in the experiment with ACHN renal. Also, the growth was 89% in the experiment with CAKI-1 renal; 77.7% with A498 renal; 25.4% in the experiment with CCRF-CEM leukemia; 62.8% in the experiment on MOLT-4 leukemia; 38.6% with SR leukemia; 26.5% in the experiment with RPMI-8226 leukemia. Moreover, the growth in the experiment with OVCAR-8 ovarian was 92.1%; with OVCAR-5 ovarian it was 94.4%; with OVCAR-4 ovarian it was 102%; in the experiment with SK-OV-3 ovarian, 112%; with IGROV1 ovarian, 90.1%; in the experiment with HS 578T breast, 84.8%. Further, the growth in the experiment with NCI/ADR-RES ovarian is 99.8%.

With `N#CC1CCc2c(c(-c3ccc4nc(N)sc4c3)nc3ccc4[nH]ncc4c23)C1` (stereo not drawn), the growth in the experiment with SK-MEL-2 melanoma was 51.7%; in the experiment with EKVX NSCLC, 64.8%; with SN12C renal it was 62.5%; with UO-31 renal it was 31.2%; with TK-10 renal it was 41.6%; with ACHN renal, 29.6%. For the same compound, the growth in the experiment with CAKI-1 renal was 11.3%; in the experiment on A498 renal it was -3.66% (active); in the experiment with CCRF-CEM leukemia it was 42.6%; in the experiment on MOLT-4 leukemia it was 17.2%; in the experiment on SR leukemia, 9.04% (active); in the experiment on RPMI-8226 leukemia, 43.4%. Moreover, the growth in the experiment on OVCAR-8 ovarian was 46.4%; in the experiment on OVCAR-5 ovarian it was 65.5%; in the experiment on OVCAR-4 ovarian, 64.9%; in the experiment with SK-OV-3 ovarian, 33.7%; in the experiment with IGROV1 ovarian, 53.2%; in the experiment with HS 578T breast, 30.9%. Further, the growth with NCI/ADR-RES ovarian is 63.7%.

For `C#Cc1cccc(Nc2nc(C)nc3cc(NC(=O)CCl)ccc23)c1`, the growth with SK-MEL-2 melanoma is -69.8% (active); in the experiment with EKVX NSCLC it was -58.8% (active); with SN12C renal it was -67.8% (active); in the experiment with UO-31 renal, -91.8% (active); with TK-10 renal, -93.9% (active); in the experiment on ACHN renal, -92% (active). For the same compound, the growth is -91% (active) with CAKI-1 renal; 48.2% in the experiment on A498 renal; -12.3% (active) with CCRF-CEM leukemia; -20.7% (active) in the experiment with MOLT-4 leukemia; -40.4% (active) in the experiment with SR leukemia; -47.5% (active) in the experiment with RPMI-8226 leukemia. In addition, the growth in the experiment with OVCAR-8 ovarian was -15.4% (active); in the experiment on OVCAR-5 ovarian, -84.7% (active); in the experiment with SK-OV-3 ovarian, 8.47% (active); with IGROV1 ovarian, -56.7% (active); with OVCAR-3 ovarian it was -88.2% (active); in the experiment on HS 578T breast, -11.6% (active). In addition, the growth with NCI/ADR-RES ovarian was -22% (active).

For the compound `Cc1c(Cl)cccc1C(=O)Nc1nc2c(s1)CN(C(=O)c1ccc(C(F)(F)F)cc1)CC2`, the growth in the experiment with SK-MEL-2 melanoma was 49.9%; with EKVX NSCLC, 49.5%; in the experiment on SN12C renal, 30%; in the experiment with UO-31 renal, 44.4%; with TK-10 renal, 64.5%; with ACHN renal, 25.3%. The growth is 22.7% in the experiment on CAKI-1 renal; -20.1% (active) in the experiment on A498 renal; 16.5% in the experiment on CCRF-CEM leukemia; 21.8% in the experiment with MOLT-4 leukemia; 21.3% with SR leukemia; 10.6% in the experiment on RPMI-8226 leukemia. Further, the growth in the experiment with OVCAR-8 ovarian is 10.1%; with OVCAR-5 ovarian, 57.5%; in the experiment with SK-OV-3 ovarian it was 36.4%; with IGROV1 ovarian, 17.9%; in the experiment with OVCAR-3 ovarian, 0.113% (active); in the experiment on HS 578T breast, 26.8%. Also, the growth in the experiment with NCI/ADR-RES ovarian is 5.22% (active).

Turning to `CCOC(=O)C(=Cc1ccc(-c2ccccc2)cc1)C(=O)OCC`, the growth with SK-MEL-2 melanoma was 51.8%; with EKVX NSCLC, 95%; with SN12C renal it was 67.3%; in the experiment with UO-31 renal, 55.4%; in the experiment on TK-10 renal, 66%; in the experiment with ACHN renal, 34%. The growth is 85.6% in the experiment with CAKI-1 renal; 108% with A498 renal; 1.19% (active) with CCRF-CEM leukemia; -3.57% (active) in the experiment on MOLT-4 leukemia; 4.01% (active) with SR leukemia; -3.52% (active) with RPMI-8226 leukemia. For the same compound, the growth in the experiment on OVCAR-8 ovarian is 19.7%; with OVCAR-5 ovarian, 71%; in the experiment on OVCAR-4 ovarian it was 75.5%; with SK-OV-3 ovarian it was 95.6%; in the experiment with IGROV1 ovarian it was 50.5%; in the experiment with OVCAR-3 ovarian it was 52.8%. Also, the growth with HS 578T breast was 39.7%; with NCI/ADR-RES ovarian it was 19.6%.

For the compound `CN(Cc1cnc2nc(N)nc(N)c2n1)c1ccc(C(=O)NC(CCC(=O)O)C(=O)O)cc1Br` (stereo not drawn), the growth with SK-MEL-2 melanoma was 67.4%; in the experiment on EKVX NSCLC, 67.6%; with SN12C renal, 26%; with UO-31 renal, 38.8%; in the experiment with TK-10 renal, 50.4%; in the experiment with ACHN renal, 15.8%. The growth in the experiment with CAKI-1 renal was 19%; with A498 renal, 76.4%; in the experiment with CCRF-CEM leukemia it was 37.9%; in the experiment with MOLT-4 leukemia, 30.5%; with SR leukemia it was 34.1%; with RPMI-8226 leukemia, 54.3%. The growth in the experiment on OVCAR-8 ovarian is 45.5%; with OVCAR-5 ovarian, 27.7%; in the experiment on OVCAR-4 ovarian, 75%; in the experiment on SK-OV-3 ovarian it was 45.3%; with IGROV1 ovarian, 40.9%; in the experiment on HS 578T breast it was 96.7%. The growth in the experiment on NCI/ADR-RES ovarian is 38.4%.

As for `COc1ccc2cc(-c3ccnc4c(N=Nc5ccc(Cl)cc5)c(N)nn34)ccc2c1`, the growth is 118% with SK-MEL-2 melanoma; 114% in the experiment on EKVX NSCLC; 100% in the experiment with SN12C renal; 77.7% in the experiment on UO-31 renal; 102% in the experiment on TK-10 renal; 100% in the experiment on ACHN renal. The growth in the experiment on CAKI-1 renal is 92.2%; in the experiment with A498 renal, 97.2%; in the experiment on CCRF-CEM leukemia it was 91.6%; in the experiment on MOLT-4 leukemia it was 100%; in the experiment on SR leukemia, 95.2%; in the experiment on RPMI-8226 leukemia it was 94.9%. In addition, the growth is 93.9% in the experiment with OVCAR-8 ovarian; 99.7% in the experiment with OVCAR-5 ovarian; 116% in the experiment with OVCAR-4 ovarian; 93.7% in the experiment on SK-OV-3 ovarian; 102% in the experiment with IGROV1 ovarian; 92.9% with HS 578T breast. Besides, the growth in the experiment on NCI/ADR-RES ovarian is 94.5%.
